Data: PubChem BioAssay (NCATS)
Inconclusive results are not listed. Calls of active or inactive are those of the source. Calls follow the shape of the dose curve; as a rule, active = well fitted inhibition curve with a large enough effect; inconclusive = small, poorly fitted or top-dose-only effect; inactive = flat fitted curve, though single readings scatter.

What was measured:
CRL-7250 = normal cell line; assay: Cytotoxic Profiling of Annotated Libraries Using Quantitative High-Throughput Screening (AID 1296008); settings: Five cell lines viability, CellTiter-Glo ATP luminescence, 48-72 h; max response: hits give low values; as to max response: % is scaled to controls: 0 for no effect and ±100 for the full control effect
In short: (§1)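 Compounds were pin-transferred onto cells and incubated 48 or 72 hr at 37 degree Celsius, 95% humidity. CellTiter-Glo was added, plates sat 10 min at room temperature, then ATP-coupled luminescence was imaged as the viability read-out.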

HEK293 = assay: as above; settings: Five cell lines viability, CellTiter-Glo ATP luminescence, 48-72 h; max response: hits give low values
In short: as §1

HaCat = assay: as above; settings: Five cell lines viability, CellTiter-Glo ATP luminescence, 48-72 h; max response: hits give low values
In short: as §1

KB-3-1 = assay: as above; settings: Five cell lines viability, CellTiter-Glo ATP luminescence, 48-72 h; max response: hits give low values
In short: as §1

NIH3T3 = assay: as above; settings: Five cell lines viability, CellTiter-Glo ATP luminescence, 48-72 h; max response: hits give low values
In short: as §1

HEK293T = assay: qHTS assay to identify novel small-molecules to repurpose for Merkel cell carcinoma treatment (AID 1296009); settings: MCC and control cell lines, CellTiter-Glo viability, 72 h; series mostly up to 44.8 µM
In short: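 qHTS format: cells treated with library compounds in DMSO across 8 (NPC) or 11 (MIPE) concentrations. Readout after 72 hr at 37 degree celsius was CellTiter-Glo luminescence.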
Also: nearly all actives have a fitted effect of over 60% in size.

COc1cc2c(cc1O)C1(OC)Cc3ccc4c(c3C1N(C)CC2)OCO4 (stereo not drawn)
inactive: max response (CRL-7250) -5.51% | outcome (HEK293) | max response (HaCat) -3.77% | max response (KB-3-1) 9.56% | max response (NIH3T3) 2.76% | Potency (HEK293T)

CCCn1cnc2c(NCc3ccccc3)nc(N[C@H](CC)CO)nc21
inactive: max response (CRL-7250) -7.86% | outcome (HEK293) | max response (HaCat) 0.198% | outcome (KB-3-1) | outcome (NIH3T3) | Potency (HEK293T)

CN1C(=O)c2ccccc2NC(=O)[C@]12O[C@@H]2c1cccc(O)c1
inactive: max response (CRL-7250) -2% | outcome (HEK293) | max response (HaCat) -7.54% | max response (KB-3-1) 4.06% | max response (NIH3T3) -15.7% | Potency (HEK293T)

C=C1[C@H]2CC[C@]3(O)[C@@](CC[C@@H]4[C@](C)(C(=O)O)CCC[C@]43C)(C2)[C@H]1OC(=O)/C(C)=C\C
inactive: max response (CRL-7250) 2.63% | outcome (HEK293) | max response (HaCat) -13.2% | outcome (KB-3-1) | max response (NIH3T3) 0.4% | Potency (HEK293T)

C[C@@H]1CC[C@]2(C)C3(C)CC[C@@]2(OC3=O)[C@@]12C[C@H](c1ccoc1)OC2=O
inactive: max response (CRL-7250) -6.81% | outcome (HEK293) | max response (HaCat) -0.0916% | max response (KB-3-1) -4.36% | max response (NIH3T3) -0.649% | Potency (HEK293T)

CC(C)CC(=O)OC[C@H]1O[C@@](COC(=O)CC(C)C)(O[C@H]2O[C@H](CO)[C@@H](O)[C@H](O)[C@H]2OC(=O)CC(C)C)[C@@H](OC(=O)CC(C)C)[C@@H]1O
inactive: outcome (CRL-7250) | outcome (HEK293) | max response (HaCat) -5.25% | max response (KB-3-1) 6.03% | max response (NIH3T3) 0.671% | Potency (HEK293T)

CCC(C)(O)C(O)C(=O)OCc1ccc(O[C@@H]2O[C@H](CO)[C@@H](O)[C@H](O)[C@H]2O)cc1 (stereo partly drawn)
inactive: max response (CRL-7250) -2.71% | outcome (HEK293) | max response (HaCat) -0.484% | outcome (KB-3-1) | max response (NIH3T3) -0.787% | Potency (HEK293T)

OCc1ccccc1O[C@@H]1O[C@H](CO)[C@@H](O)[C@H](O)[C@H]1O
inactive: max response (CRL-7250) -0.323% | outcome (HEK293) | max response (HaCat) -0.335% | max response (KB-3-1) 6.41% | max response (NIH3T3) -2.31% | Potency (HEK293T)

CCC(C)/C=C(C)/C=C/C1=CC2=C(Cl)C(=O)C(C)(OC(C)=O)C(=O)C2=CN1CCCC(=O)O (stereo not drawn)
inactive: outcome (CRL-7250) | outcome (HEK293) | max response (HaCat) -6.78% | outcome (KB-3-1) | max response (NIH3T3) -0.464% | Potency (HEK293T)

O=C1NC(Cc2ccc(O)cc2)C(=O)N2CCCC12 (stereo not drawn)
inactive: max response (CRL-7250) -11.1% | outcome (HEK293) | max response (HaCat) -15.4% | max response (KB-3-1) 8.78% | max response (NIH3T3) -0.188% | Potency (HEK293T)

N[C@@H](CC(=O)N1CCn2c(nnc2C(F)(F)F)C1)Cc1[nH]nc2c(F)c(F)ccc12
inactive: max response (CRL-7250) -0.191% | outcome (HEK293) | max response (HaCat) -2.51% | max response (KB-3-1) -3.58% | max response (NIH3T3) -1.97% | Potency (HEK293T)

CC1CCC2C(C(=O)O)=CC3CC(C)(C)CC132 (stereo not drawn)
inactive: max response (CRL-7250) 3.63% | outcome (HEK293) | max response (HaCat) -7.87% | max response (KB-3-1) 3% | outcome (NIH3T3) | Potency (HEK293T)

CC(/C=C/[C@]1(O)[C@@]2(C)CO[C@@]1(C)C[C@@H](O)C2)=C\C(=O)O[C@@H]1O[C@H](CO)[C@@H](O)[C@H](O)[C@H]1O
inactive: outcome (CRL-7250) | outcome (HEK293) | max response (HaCat) -14.2% | outcome (KB-3-1) | outcome (NIH3T3) | Potency (HEK293T)

CCn1cc(C2=NOC(C(=O)Nc3c(C)n(C)n(-c4ccccc4)c3=O)C2)c(C)n1 (stereo not drawn)
inactive: max response (CRL-7250) 1.73% | outcome (HEK293) | max response (HaCat) -4.53% | outcome (KB-3-1) | max response (NIH3T3) 2.09% | Potency (HEK293T)

C=CC(C)(O)CO[C@@H]1O[C@H](CO)[C@@H](O)[C@H](O)[C@H]1O (stereo partly drawn)
inactive: max response (CRL-7250) -1.51% | outcome (HEK293) | max response (HaCat) -30.3% | max response (KB-3-1) 1.27% | max response (NIH3T3) -4.31% | Potency (HEK293T)

COc1cc(-c2cccc(O)c2)cc2c1OCO2
inactive: max response (CRL-7250) -4.5% | outcome (HEK293) | max response (HaCat) 0.342% | outcome (KB-3-1) | outcome (NIH3T3) | Potency (HEK293T)

C[C@@H](Nc1cc(NS(=O)(=O)N2CCC2)nc(SCc2cccc(F)c2F)n1)[C@@H](O)CO
inactive: max response (CRL-7250) 3.18% | outcome (HEK293) | max response (HaCat) 1.29% | max response (KB-3-1) -2.77% | outcome (NIH3T3) | Potency (HEK293T)

C[C@@H]1O[C@@H](O[C@H]2[C@H](O[C@H]3[C@H](O[C@H]4CC[C@@]5(CO)C(CC[C@]6(C)C5CC=C5C7CC(C)(C)C[C@@H](O)[C@]7(C)CC[C@]56C)C4(C)C)O[C@H](C(=O)O)[C@@H](O)[C@@H]3O)OC[C@@H](O)[C@@H]2O)[C@H](O)[C@H](O)[C@H]1O (stereo partly drawn)
inactive: outcome (CRL-7250) | outcome (HEK293) | max response (HaCat) 4.17% | max response (KB-3-1) 5.01% | max response (NIH3T3) -0.118% | outcome (HEK293T) inactive [at 9.27 µM]
